Shown are actives, neighbours in structure and some others; about 3.5% of the full set was active somewhere.
Bead autofluor: compound fluorescence in toxin protease inhibitor counterscreen | compound autofluorescence counterscreen, microsphere flow cytometry; active compounds read high | fluorescence intensity (no concentration beside the values) | AID 624483 | 360,000 compounds, 3.1% hits; in the data active = fluorescence intensity above about 16000; inconclusive = no clear call, values can overlap the other calls
Anthrax LF inh2: anthrax lethal factor protease inhibition; P15917; multiplex microsphere protease cleavage assay, LF; inhibition, % at 10 µM; 360,000 compounds, 0.12% hits; AID 588501
3CLpro inhibitor: SARS-CoV 3CLpro protease inhibition; recombinant SARS-CoV 3CLpro, quenched FRET peptide cleavage; inhibition, % at 6 µM; 290,000 compounds, 0.14% hits; AID 1706; in the data active = inhibition above about 12%
BoNT-F LC inh: inhibitors of Botulinum neurotoxin F light chain protease. Multiplex microsphere protease cleavage assay, flow cytometry. 360,000 compounds, 0.22% hits. AID 588497. inhibition, % at 10 µM; in the data active = inhibition above about 35%, passing the limit was not always enough; inconclusive = no clear call, values can overlap the other calls
BoNT-A LC inh2: inhibitors of Botulinum neurotoxin A light chain protease; multiplex microsphere protease substrate cleavage, flow cytometry; inhibition, % at 10 µM; 360,000 compounds, 0.17% hits
Of the large screens only hits and unclear results are named; the others gave an inactive call; ! = repeats disagree. Rule as the data show it, unless noted: active = inhibition above about 30%; inconclusive = no clear call, values can overlap the other calls; inactive = below that.

CCOc1ccc(-c2nnc(SCC(=O)Nc3ccc4c(c3)c3ccccc3n4CC)n2N)cc1	Bead autofluor 16867
CCc1ccc(CN(C(=O)c2cc3ccccc3oc2=O)C2CCS(=O)(=O)C2)cc1 (configuration not stated)	none
Cc1cc(C)c2c3c(sc2n1)C(=O)N(C)CC(=O)N3	none
COc1ccc(C(=O)NC2(C(F)(F)F)NC(=O)N(CCCc3ccccc3)C2=O)cc1OC (configuration not stated)	none
CSc1ccccc1NC(=O)c1ccccc1N(C)S(C)(=O)=O	Bead autofluor 22950
COc1ccc(C(=O)N(CC2CCCO2)C(C(=O)NC2CCCC2)c2ccc(Cl)cc2)cc1OC (configuration not stated)	Bead autofluor 21196
Fc1ccc(NC(=S)Nc2cccnc2)cc1Cl	none
CCCC1=C(C(=O)OCC)C(c2cccs2)C(C#N)=C(N)O1 (configuration not stated)	Bead autofluor 22890
Cc1cc(S(=O)(=O)Nc2c(C(=O)O)[nH]c3ccccc23)ccc1F	none
Cn1cnnc1SCC(=O)c1ccc2c(c1)OCCO2	Bead autofluor 16723
Cc1ccccc1-c1noc(CCC(=O)NCC2CCCO2)n1 (configuration not stated)	Bead autofluor 22713
C=CCNC(=O)c1onc(CSc2cc(C)cc(C)c2)c1C(=O)NCC=C	none (no result: 3CLpro inhibitor)
c1ccc(Cc2nnc3sc(-c4ccncc4)nn23)cc1	Bead autofluor 23785
COc1cccc(/C=N/NC(=O)CC2C(=O)NN=C2C)c1OC (configuration not stated)	none
CC(=O)c1ccc(NC(=O)C(C)Sc2ccccn2)cc1 (configuration not stated)	none
CCCc1nc2c(C)ccc(C)c2c(N)c1CC	Bead autofluor 22777, BoNT-A LC inh2 inconclusive
O=C(O)c1cc(C(=O)O)c(-c2ccccc2)c(C(=O)O)c1	Bead autofluor 22323
CCN(CC)S(=O)(=O)c1cccc(S(=O)(=O)N2CCCCC2)c1	none
Cc1cc2cc(CNC(=O)c3cc4ccccc4o3)ccc2n1C	none (no result: Bead autofluor, Anthrax LF inh2, BoNT-F LC inh, BoNT-A LC inh2)
COc1ccc(C(=O)n2nc(C)cc2Nc2ccccc2)cc1	Bead autofluor inconclusive
Cc1c(C#N)c2ncnc(-c3ccccc3)c2n1-c1ccccc1	Bead autofluor 23956
COc1cc(C(=O)Nc2nc(OC)c(-c3ccccc3)c(OC)n2)cc(OC)c1OC	none
O=C(Cn1nc(-c2ccccc2)ccc1=O)NCC1COCCO1 (configuration not stated)	Bead autofluor 19171
O=C(CCn1c(=O)[nH]c2ccsc2c1=O)N1CC(=O)N(CCc2ccccc2)C(=O)C1	Bead autofluor 23732, BoNT-A LC inh2 inconclusive
C=CCn1c(=O)c2c3c(sc2n2c(Nc4ccc(OC)cc4)nnc12)CCCC3	none
CC1CCCN(C(=O)Cn2nnc(-c3ccccc3F)n2)C1 (configuration not stated)	none
COc1ccc(CN=CC2=C(O)CC(C)(C)CC2=O)cc1	Bead autofluor 24658
CCOC(=O)C1CCC2(CC1)C(C#N)=C(N)Oc1n[nH]c(C)c12 (configuration not stated)	Bead autofluor 20477
COc1ccc(CCC(=O)N2CCN(C3CCCCC3)CC2)cc1	Bead autofluor 20796
OCc1cc(Br)ccc1OCc1nc2ccccc2s1	none
COc1cc(NC(=O)C2CC(=O)NC3=C2C(=O)CCC3)c(OC)cc1Cl (configuration not stated)	Bead autofluor 23479
Cc1cc(N2C(=O)C(O)=C(C(=O)c3cccs3)C2c2ccccc2)no1 (configuration not stated)	Bead autofluor 17508
O=C(c1cccc(C(F)(F)F)c1)N1CCC(O)(CS(=O)(=O)Cc2ccccc2Cl)CC1	Bead autofluor 20377, BoNT-A LC inh2 inconclusive
O=C(NCCc1ccc(Cl)cc1)C1CCC(=O)N1Cc1ccccc1Cl (configuration not stated)	Bead autofluor 22400
COc1ccc(C(=O)NC2CCCCCCC2)cc1OC	BoNT-F LC inh inconclusive (no result: 3CLpro inhibitor)
O=C(Cc1c(Cl)cccc1Cl)OCc1ccccn1	none
CN(CC(=O)Nc1ccccc1C(F)(F)F)C(=O)c1ccccc1Sc1ccccc1C#N	none (no result: 3CLpro inhibitor)
Cc1ccc(C(=O)OCC(=O)c2ccc[nH]2)s1	none
Cc1cc(C)cc(NC(=O)c2cccn2-c2ncc(C(F)(F)F)cc2Cl)c1	Bead autofluor 25062, BoNT-A LC inh2 inconclusive
CC1CN(C(=O)[C@@H]2CCCN2S(=O)(=O)c2ccc(Cl)cc2)CC(C)O1 (some centres not stated)	none (no result: 3CLpro inhibitor)
O=C(c1ccco1)N1CCN(C(=O)c2ccco2)CC1	none (no result: 3CLpro inhibitor)
Cn1c(=O)c2c(nc(CN3CCN(C(c4ccccc4)c4ccccc4)CC3)n2CC(N)=O)n(C)c1=O	Bead autofluor 21667
COc1ccc(C(C)(C)C)cc1NC(=O)c1ccoc1C	Bead autofluor 21536
Cc1ccc(NC(=O)CSCC#N)cc1	Bead autofluor 18468, BoNT-A LC inh2 inconclusive
COc1ccc2nc(C)cc(SCC(=O)N/N=C/c3ccc(O)c(O)c3)c2c1	none
CCOC(=O)C1(Cc2cccc(Cl)c2)CCCN(C(=O)c2cnn(CC)c2)C1 (configuration not stated)	Bead autofluor inconclusive
O=C(c1ccc(Br)s1)N1CCN(C/C=C/c2ccccc2)CC1	Bead autofluor 22315
Cc1cc(NS(=O)(=O)c2ccc(NC(=O)CCN3C(=O)c4ccccc4C3=O)cc2)no1	none
CCOC(=O)CN1C(=O)C(O)(c2c(C)[nH]c3ccccc23)c2ccccc21 (configuration not stated)	none
Cn1c(=O)c2c(nc(SCc3nn[nH]n3)n2Cc2ccccc2F)n(C)c1=O	none
COc1ccc(NC(=O)Nc2ccc(F)cc2F)c(C)c1	Bead autofluor 21747, BoNT-A LC inh2 inconclusive
COc1ccc(NC(=S)NCCc2ccccc2OC)c(OC)c1	Bead autofluor 16398
CCN(CC)C(=S)NC(=O)c1ccc(F)cc1	none
COc1ccc(CC(=O)Nc2cc(F)ccc2F)cc1S(=O)(=O)N1CCOCC1	none (no result: 3CLpro inhibitor)
Cc1noc(C)c1NC(=O)N(C)C[C@@H]1Oc2ccc(NC(=O)C3CCCCC3)cc2C(=O)N([C@@H](C)CO)C[C@H]1C	none (no result: 3CLpro inhibitor)
CCOc1ccc(NS(=O)(=O)c2ccc(C(=O)NCc3ccncc3)cc2)cc1	Bead autofluor 42543 (no result: 3CLpro inhibitor)
O=C(COc1ccccc1)Nc1ccc2c(c1)nc1n2CCOC1	none
COc1ccc(OC)c(/C=N\NC(=O)c2ccc(COc3ccc(C)cc3[N+](=O)[O-])o2)c1	none (no result: 3CLpro inhibitor)
COc1cc(CCC(=O)Nc2nnc(C)s2)cc(OC)c1OC	none
O=C(c1ccco1)N1CCN(CC2CC3C=CC2C3)CC1 (configuration not stated)	Bead autofluor 20016
O=C(CCCN1C(=O)c2ccccc2C1=O)N1CCCCC1	none
CC1(C)Cc2noc(N)c2C(C)(C)N1OC(=O)c1ccccc1	none
COc1cc(/C=N/Nc2nn3cnnc3c3ccccc23)ccc1O	Bead autofluor 21210, BoNT-A LC inh2 inconclusive
COc1ccc(NC(=O)N2CCCC(C(=O)NCCc3ccccc3)C2)cc1 (configuration not stated)	none
COc1ccc(/C=c2\sc3nc(-c4ccccc4OC)nn3c2=O)c(OC)c1	none

Bioassay records: PubChem BioAssay, several laboratories
